# Reference: PubChem BioAssay
# Unmarked numbers belong to inactive results. For some assays here: Measured potencies and affinities stand elsewhere. Active and inactive are the calls of the source. Unless noted, how the calls were made is not given here.
# Key:
# [1] = antimalarial activity against Dd2 strain (AID 2302;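 active means growth inhibition above 50% at the single 2 µM test dose, taken to imply half-maximal potency below 2 µM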;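 further: 0% = DMSO untreated growth and 100% = chloroquine plus artemisinin killed control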); settings: P. falciparum Dd2 in RBCs, LDH growth readout, 72 h; at 2 µM; stronger effect = higher value
# [2] = human hepatoma cell viability loss – ATP luminescence, cytotoxicity control for P. falciparum antimalarial project, primary screen (AID 2303;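 active means inhibition above 50%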;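 further: 0% = DMSO wells and 100% = digitonin-killed cells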); settings: HepG2 viability, 24-48 h, at 10 µM, stronger effect = higher value
# [3] = target: L-lactate dehydrogenase (Plasmodium falciparum (isolate CDC / Honduras)) (UniProt Q27743); assay: PfLDH activity inhibition – cell lysate, 3D7 strain, counter-screen for P. falciparum growth inhibition project (AID 2304);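 further: 0% = vehicle and 100% = reference inhibitor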; settings: P. falciparum 3D7 crude extract, LDH APAD/NBT absorbance; at 2 µM; stronger effect = higher value
# [4] = inhibition of 3D7 malaria parasite growth – strain 3D7 (AID 2306);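 further: 0% = DMSO wells and 100% = chloroquine plus artemisinin control wells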; settings: P. falciparum 3D7 erythrocytic growth, LDH absorbance, 72 h; at 2 µM; stronger effect = higher value
# [5] = target: Calcium-dependent protein kinase 1 (Plasmodium falciparum (isolate 3D7)) (UniProt P62344); assay: PfCDPK1 kinase inhibitors, biochemical, TCAMS library (AID 1159585; cut-off not given, nearly all actives have IC50 up to about 0.98 µM;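 further: inhibitors leave more ATP so luminescence rises with inhibition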); settings: recombinant PfCDPK1, Kinase-Glo ATP depletion luminescence
# [6] = target: Plasmodium falciparum protein kinase 6 (PK6, PF3D7_1337100) (UniProt Q8IDW1); assay: PfPK6 kinase inhibitors, biochemical, TCAMS library (AID 1159586); settings: recombinant PfPK6, Kinase-Glo ATP depletion luminescence
# [7] = target: Protein kinase 7 (PK7), Plasmodium falciparum 3D7 (PF3D7_0213400) (UniProt Q7YTF7); assay: inhibition of Plasmodium PK7 catalytic activity – biochemical, TCAMS antimalarial set, Kinase-Glo luminescence (AID 1159587); settings: recombinant PfPK7, Kinase-Glo ATP depletion luminescence
# [8] = target: Calcium-dependent protein kinase 4 (Plasmodium falciparum (isolate 3D7)) (UniProt Q8IBS5); assay: PfCDPK4 kinase inhibitors, biochemical, TCAMS library (AID 1159588; cut-off not given, nearly all actives have IC50 up to about 0.91 µM); settings: recombinant PfCDPK4, Kinase-Glo ATP depletion luminescence
# Sequence of Calcium-dependent protein kinase 4 (Plasmodium falciparum (isolate 3D7)) (Q8IBS5 whole entry, looked up): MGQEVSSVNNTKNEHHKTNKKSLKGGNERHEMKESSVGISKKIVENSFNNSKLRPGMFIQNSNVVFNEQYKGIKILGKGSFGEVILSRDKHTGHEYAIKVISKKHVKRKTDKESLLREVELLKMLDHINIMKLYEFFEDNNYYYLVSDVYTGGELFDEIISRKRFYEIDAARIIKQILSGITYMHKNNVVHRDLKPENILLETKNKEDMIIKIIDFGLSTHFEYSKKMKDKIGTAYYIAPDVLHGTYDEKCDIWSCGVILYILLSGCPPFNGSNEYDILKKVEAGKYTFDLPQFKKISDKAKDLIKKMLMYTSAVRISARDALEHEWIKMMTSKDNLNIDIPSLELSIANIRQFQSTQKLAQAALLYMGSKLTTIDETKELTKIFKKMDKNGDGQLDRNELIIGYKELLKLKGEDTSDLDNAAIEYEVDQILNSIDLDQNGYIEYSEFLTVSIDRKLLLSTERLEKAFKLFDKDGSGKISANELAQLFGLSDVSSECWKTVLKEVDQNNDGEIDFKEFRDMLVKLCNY
# Sequence of Plasmodium falciparum protein kinase 6 (PK6, PF3D7_1337100) (Q8IDW1 1-305): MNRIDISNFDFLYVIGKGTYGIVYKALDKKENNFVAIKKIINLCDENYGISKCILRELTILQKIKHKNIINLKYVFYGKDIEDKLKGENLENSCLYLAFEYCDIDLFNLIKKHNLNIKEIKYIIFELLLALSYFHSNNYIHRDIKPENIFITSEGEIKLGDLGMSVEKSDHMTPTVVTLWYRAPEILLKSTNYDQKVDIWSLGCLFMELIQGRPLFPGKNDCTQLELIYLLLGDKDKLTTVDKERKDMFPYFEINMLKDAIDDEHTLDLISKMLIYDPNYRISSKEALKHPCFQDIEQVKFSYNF
# Sequence of Calcium-dependent protein kinase 1 (Plasmodium falciparum (isolate 3D7)) (P62344 whole entry, looked up): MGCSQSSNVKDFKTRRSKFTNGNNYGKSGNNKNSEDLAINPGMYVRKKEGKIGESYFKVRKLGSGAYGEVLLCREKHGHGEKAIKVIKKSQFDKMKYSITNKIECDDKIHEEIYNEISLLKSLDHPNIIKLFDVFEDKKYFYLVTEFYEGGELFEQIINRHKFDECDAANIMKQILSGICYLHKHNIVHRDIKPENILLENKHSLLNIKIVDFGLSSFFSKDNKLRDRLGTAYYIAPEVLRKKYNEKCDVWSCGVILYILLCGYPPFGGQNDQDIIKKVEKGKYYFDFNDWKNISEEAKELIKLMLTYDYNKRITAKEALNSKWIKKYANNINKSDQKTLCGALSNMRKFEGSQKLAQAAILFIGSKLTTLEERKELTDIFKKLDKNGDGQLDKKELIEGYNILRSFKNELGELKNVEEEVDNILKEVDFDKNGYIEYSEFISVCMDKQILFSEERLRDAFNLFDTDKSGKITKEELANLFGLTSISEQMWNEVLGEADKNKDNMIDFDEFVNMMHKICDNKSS
# Sequence of Protein kinase 7 (PK7), Plasmodium falciparum 3D7 (PF3D7_0213400) (Q7YTF7 1-343): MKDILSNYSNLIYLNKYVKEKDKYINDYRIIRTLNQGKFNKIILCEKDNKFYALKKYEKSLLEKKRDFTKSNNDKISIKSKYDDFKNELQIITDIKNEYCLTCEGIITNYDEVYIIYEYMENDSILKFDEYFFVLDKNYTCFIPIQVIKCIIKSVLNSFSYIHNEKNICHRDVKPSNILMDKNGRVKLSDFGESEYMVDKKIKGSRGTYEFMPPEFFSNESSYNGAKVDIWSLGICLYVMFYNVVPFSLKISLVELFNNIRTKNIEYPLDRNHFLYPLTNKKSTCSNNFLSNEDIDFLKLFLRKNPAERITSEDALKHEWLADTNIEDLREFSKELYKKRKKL
# Sequence of L-lactate dehydrogenase (Plasmodium falciparum (isolate CDC / Honduras)) (Q27743 whole entry, looked up): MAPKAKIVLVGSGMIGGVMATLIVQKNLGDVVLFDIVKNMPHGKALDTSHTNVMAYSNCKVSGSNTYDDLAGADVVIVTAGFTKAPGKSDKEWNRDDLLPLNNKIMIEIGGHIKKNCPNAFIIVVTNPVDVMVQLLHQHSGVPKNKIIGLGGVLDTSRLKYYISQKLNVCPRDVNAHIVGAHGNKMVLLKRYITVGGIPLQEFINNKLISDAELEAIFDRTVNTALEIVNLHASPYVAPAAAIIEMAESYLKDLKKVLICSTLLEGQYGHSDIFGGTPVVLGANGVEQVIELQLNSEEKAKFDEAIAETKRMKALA
SMILES,growth inhibition [1],inhibition [2],inhibition [3] [%],growth inhibition [4],outcome [5],outcome [6],outcome [7],outcome [8]
O=C(/C=C/c1ccc(Cl)c(Cl)c1)NCCCCCN1CCC(NC(=O)Nc2ccccc2F)CC1,25%,14%,-5,95% (active),inactive,inactive,inactive,inactive
c1ccc2cc3c(NCCN4CCOCC4)ccnc3cc2c1,98% (active),-1%,-1,99% (active),inactive,inactive,inactive,inactive
N#CCCN1CCN(Cc2ccc(-c3cccc(-c4nc5ccc(F)cc5[nH]4)c3)cc2)CC1,17%,16%,0,91% (active),inactive,inactive,inactive,inactive
CC(Sc1nc(-c2ccccc2)c(-c2ccccc2)o1)C(=O)NC1CC1 (stereo not given),91% (active),13%,-2,94% (active),inactive,inactive,inactive,inactive
COc1ccc(OCCCON)cc1,-3%,3%,-1,98% (active),inactive,inactive,inactive,inactive
COc1ccc2nccc([C@@H](O)CN3CCC(NC(=O)COc4nc(SCc5ccc(F)cc5)nc5c4CCC5)CC3)c2c1,78% (active),29%,-2,96% (active),inactive,inactive,inactive,inactive
CN1CCN(CCCCNc2c3ccccc3nc3ccccc23)CC1,-7%,37%,4,101% (active),inactive,inactive,inactive,inactive
Cc1cccc(Nc2nccc(Nc3cccc(C(=O)NCCN4CCOCC4)c3)n2)c1,11%,10%,-2,91% (active),inactive,inactive,inactive,inactive
FC(F)(F)COc1c(CCNCCCCNCCc2ccc3ccccc3c2OCC(F)(F)F)ccc2ccccc12,97% (active),99% (active),-3,101% (active),inactive,inactive,inactive,inactive
CC(=O)Nc1ccc(S(=O)(=O)Nc2ccc(Nc3nc(C)cc(N4CCCCC4)n3)cc2)cc1,54% (active),23%,0,89% (active),inactive,inactive,inactive,inactive
O=C(c1ccc(O)c(-c2cc(Cl)cc(Cl)c2)c1)N(CCO)CCO,62% (active),1%,-9,94% (active),inactive,inactive,inactive,inactive
O=c1n(CC2CCCCC2)c2cc(Cl)cc(OCCNc3ccncc3)c2n1CC1CCCCC1,64% (active),2%,-3,100% (active),inactive,inactive,inactive,inactive
O=c1cc(NCCCNC2CCOc3c(Cl)cccc32)[nH]c2ccccc12 (stereo not given),27%,-3%,3,96% (active),inactive,inactive,inactive,inactive
COCCN1CCC(N(Cc2ccc(-c3ccc(C(F)(F)F)cc3)cc2)C(=O)Cn2c(CCc3cccc(F)c3F)cc(=O)c3c2CCC3)CC1,48%,31%,-5,85% (active),inactive,inactive,inactive,inactive
CC(C)(C)c1ccc(CN2CCC(CNC(=O)c3cc(-c4ccccc4)nc4ccccc34)CC2)cc1,36%,33%,-1,89% (active),inactive,inactive,inactive,inactive
CCN(CCCN1CCCCC1)c1cc(C)nc(Nc2cccc(OC(F)(F)F)c2)n1,99% (active),32%,-2,102% (active),inactive,inactive,inactive,inactive
CC(C)NCc1cccc(-c2ccc(NC(=O)c3cccc(C#N)c3)cc2)c1,95% (active),22%,6,101% (active),inactive,inactive,inactive,inactive
O=C(Nc1ccc(-c2cccc(-c3nc4ccc(C(F)(F)F)cc4[nH]3)c2)cc1)c1ccc(=O)[nH]n1,13%,72% (active),-4,87% (active),inactive,inactive,inactive,inactive
CN(c1ncc(-c2cccc(CNCc3ccccc3O)c2)cn1)C1CCCCC1,71% (active),12%,3,95% (active),inactive,inactive,inactive,inactive
N=C(N)c1ccc(-c2cc(-c3cccc(C(=N)N)c3)on2)cc1,45%,7%,2,96% (active),inactive,inactive,inactive,inactive

SMILES,growth inhibition [1],inhibition [2],inhibition [3] [%],growth inhibition [4],outcome [5],outcome [6],outcome [7],outcome [8]
CC1CCN(c2nc(C(=O)NCCc3ccc(Cl)c(Cl)c3)c(C(C)C)s2)CC1,38%,-3%,3,88% (active),inactive,inactive,inactive,inactive
CNC(=S)NCc1cnc2ccccn12,-2%,-2%,3,97% (active),inactive,inactive,inactive,inactive
Nc1cccc(CNCc2ccc(-c3ccc(-c4nc5ccc(C(F)(F)F)cc5[nH]4)s3)cc2)c1,98% (active),28%,-2,102% (active),inactive,inactive,inactive,inactive
CNC(=O)c1ccccc1Nc1cc(Nc2cc(OC)ccn2)ncc1Cl,100% (active),69% (active),5,100% (active),inactive,inactive,inactive,inactive
Cc1ccc(CNC(=O)[C@H](Cc2ccccc2)Nc2cc(C)nc(NCc3ccccc3C)n2)cc1,50% (active),23%,0,97% (active),inactive,inactive,inactive,inactive
NC1=NCN(OCc2ccc(Cl)c(Cl)c2)C(N)=N1,4%,14%,-3,95% (active),inactive,inactive,inactive,inactive
COc1cccc(C(=O)Nc2nc3c(s2)CCN(Cc2ccccc2N2CCNCC2)CC3)c1,11%,7%,-6,89% (active),inactive,inactive,inactive,inactive
Cc1cc2cc(/C=C/C(=O)NC3CCC(CCN4CCc5ccc(C#N)cc5CC4)CC3)ccc2[nH]1 (stereo not given),49%,6%,-1,85% (active),inactive,inactive,inactive,inactive
CCCCN(C)CC#Cc1ccc(-c2ccc3[nH]c(C)c(Br)c(=O)c3c2)cn1,93% (active),3%,-3,98% (active),inactive,inactive,inactive,inactive
CC(=O)Nc1cccc(C(=O)Nc2cccc(-c3ccc(-c4nc5c(C)cccc5[nH]4)s3)c2)c1,26%,75% (active),4,99% (active),inactive,inactive,inactive,inactive
COc1ccc2nccc(N3CCC(NCc4ccc5c(n4)NC(=O)CS5)CC3)c2n1,63% (active),14%,6,100% (active),inactive,inactive,inactive,inactive
Cc1cc(C)c2[nH]cc(C(=O)O)c(=O)c2c1,60% (active),-1%,-6,93% (active),inactive,inactive,inactive,inactive
COc1ccc2nccc([C@@H](O)CN3CCC(NCc4cc5oc(=O)[nH]c5cc4F)CC3)c2c1,4%,-9%,-2,99% (active),inactive,inactive,inactive,inactive
CCOc1ccc(C=CC(=O)Nc2ccc3nc(N4CCN(C)CC4)cc(C)c3c2)cc1OC,70% (active),-2%,-10,102% (active),inactive,inactive,inactive,inactive
O=C(/C=C/c1cccc2c1OCO2)Nc1ccnc2ccncc12,35%,17%,-4,90% (active),inactive,inactive,inactive,inactive
COc1ccc2nccc([C@@H](O)CN3CCC(NCCOc4cc(C(F)(F)F)ccc4F)CC3)c2c1,83% (active),13%,2,100% (active),inactive,inactive,inactive,inactive
CC(=NNC(=S)NC(c1ccccc1)c1ccccc1)c1ccccn1,97% (active),45%,-2,98% (active),inactive,inactive,inactive,inactive
CN(C)CCC(O)(c1ccc(Br)cc1)c1cccnc1 (stereo not given),1%,22%,5,96% (active),inactive,inactive,inactive,inactive
COc1ccc(C(=O)CCC(=O)N(Cc2ccc(-c3ccc(CNCCc4ccc(S(C)(=O)=O)cc4)cn3)cc2)C2C[C@@H]3CC[C@H]2C3)cc1F (stereo not given in full),34%,5%,0,97% (active),inactive,inactive,inactive,inactive
COC(=O)CCCOc1cc(Cc2cnc(N)nc2N)cc(OC)c1OC,-4%,12%,-6,95% (active),inactive,inactive,inactive,inactive
